Results: PubChem BioAssay (NCATS)
A number with no mark means an inactive call. Records with an inconclusive call do not appear. Where a call stands in place of a potency, no number is given. Active and inactive are the calls of the source. Calls come from the whole dose curve; as a rule, active = well fitted curve in the direction sought with a large enough effect; inconclusive = small, poorly fitted or top-dose-only effect, or another doubt; inactive = no such curve, though single readings can be large; an effect the other way counts as inactive or inconclusive.

Assays:
[1] = target: Arylsulfatase A (Homo sapiens) (UniProt P15289); test: qHTS screen for enhancers of Arylsulfatase A (ASA1): LOPAC Validation Assay (AID 720538); settings: ASA enzyme activity, LOPAC qHTS enhancer assay; series mostly up to 57.5 µM; note: potency is the fitted concentration of half-maximal effect
How it was run: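 Cell-based enhancement test: residual ASA activity in SV40-transformed I179S patient fibroblasts is measured by pNCS turnover (0.5mM final, 14h, room temperature) following 48h compound incubation; higher fluorescence indicates activation.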

[2] = qHTS for compounds that reverse cellular toxicity of Amyloid beta (A-beta) peptide in yeast: LOPAC Validation Assay (AID 720559); settings: yeast expressing A-beta; Potency: rescue of growth toxicity; series mostly up to 46.1 µM
How it was run: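 Here, A-beta-toxic yeast grow with test compounds at 30 C for 48 hr before optical density at 600 nm is recorded; data are normalized against DMSO and the FeCl3-clioquinol control.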

[3] = qHTS for Activators of Parkin Expression: LOPAC Validation Assay (NLuc Reporter) (AID 720572); settings: Parkin promoter NanoLuc reporter cells, luminescence; series mostly up to 46.1 µM
How it was run: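 Compound effects on Parkin promoter activity were measured as NanoLuc luminescence after 24 h at 37 C. The neuronal reporter line also carried FLuc, which was read first. LOPAC compounds were tested at 7 concentrations, with normalization to DMSO (0%) and positive control (100%).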

Sequence of Arylsulfatase A (Homo sapiens) (P15289 whole entry, looked up): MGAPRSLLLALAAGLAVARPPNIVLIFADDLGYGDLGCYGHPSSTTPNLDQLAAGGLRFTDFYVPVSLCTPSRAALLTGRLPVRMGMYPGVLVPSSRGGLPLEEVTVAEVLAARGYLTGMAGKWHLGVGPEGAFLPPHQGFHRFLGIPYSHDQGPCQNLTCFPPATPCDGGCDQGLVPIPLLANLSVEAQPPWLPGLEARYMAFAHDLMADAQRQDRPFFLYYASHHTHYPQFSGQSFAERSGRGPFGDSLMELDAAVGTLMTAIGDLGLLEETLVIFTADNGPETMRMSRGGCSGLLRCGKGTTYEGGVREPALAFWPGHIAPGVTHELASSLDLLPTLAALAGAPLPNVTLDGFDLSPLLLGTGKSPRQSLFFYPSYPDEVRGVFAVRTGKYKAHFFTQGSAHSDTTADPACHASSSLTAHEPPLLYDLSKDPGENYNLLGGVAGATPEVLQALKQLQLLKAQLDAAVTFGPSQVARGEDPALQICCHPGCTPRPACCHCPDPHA

| SMILES | Potency [1] | Potency [2] | Potency [3] |
| --- | --- | --- | --- |
| CN1CCc2cccc3c2C1Cc1ccc(O)c(O)c1-3 (centres undefined) | inactive | inactive |  |
| OC[C@H]1O[C@@H](n2cnc3c(Nc4ccccc4)ncnc32)[C@H](O)[C@@H]1O | inactive |  |  |
| COc1ccc(/C=C/C(=O)Nc2ccccc2C(=O)O)cc1OC | 6.75 µM (active) | inactive |  |
| O=S(=O)(c1cccc2c(I)cccc12)N1CCCNCC1 | inactive | inactive |  |
| Nc1nc(Cl)nc2c1ncn2[C@@H]1O[C@H](COP(=O)(O)OP(=O)(O)OP(=O)(O)O)[C@@H](O)[C@H]1O | inactive |  |  |
| O=c1[nH]c2cc(C(F)(F)F)ccc2n1-c1cc(C(F)(F)F)ccc1O | inactive | inactive |  |
| CC1(C)CCC=[N+]1[O-] | inactive | inactive |  |
| N#C/C(=C\c1c[nH]c2ccccc12)C(=O)c1ccc(O)c(O)c1 | inactive | inactive |  |
| CC(C)NC[C@@H](O)c1ccc(O)c(O)c1 | inactive |  |  |
| C#CCN1C(C)=C(C(=O)OC)C(c2cccc([N+](=O)[O-])c2)C(C(=O)OCC)=C1C (centres undefined) | inactive | inactive |  |
| O=C(O)CCCC[C@@H]1CCSS1 | inactive | inactive |  |
| O=C(O)c1cc([N+](=O)[O-])ccc1NCCCc1ccccc1 | inactive | inactive |  |
| C=CC(=O)c1ccc(CCCCCC)cc1 | inactive | inactive |  |
| CC(C)NC[C@H](O)COc1cccc2[nH]ccc12 | inactive |  |  |
| Cc1cc2c(cc1Cl)N(C(=O)Nc1ccc(Oc3cccnc3C)nc1)CC2 | inactive | inactive |  |
| CN1CCc2ccccc2Cc2[nH]c3ccccc3c2CC1 | inactive | inactive |  |
| CSc1nc(N)c2ncn([C@@H]3O[C@H](COP(=O)(O)OP(=O)(O)OP(=O)(O)O)[C@@H](O)[C@H]3O)c2n1 | inactive | inactive |  |
| COc1cccc(OC)c1OCCNCC1COc2ccccc2O1 (centres undefined) | inactive | inactive |  |
| Oc1cc(O)cc(/C=C/c2ccc(O)c(O)c2)c1 | 23.9 µM (active) | inactive |  |
| NS(=O)(=O)C#Cc1ccccc1 | inactive |  |  |

| SMILES | Potency [1] | Potency [2] | Potency [3] |
| --- | --- | --- | --- |
| Nc1nc(Nc2ccccc2)nc2c1ncn2[C@@H]1O[C@H](CO)[C@@H](O)[C@H]1O | inactive | inactive |  |
| CO/S(=N\S(=O)(=O)c1ccc(Cl)cc1)c1ccc([N+](=O)[O-])cc1 (centres undefined) | inactive |  |  |
| O=C(Nc1cccc(C(=O)Nc2ccc(S(=O)(=O)O)c3cc(S(=O)(=O)O)cc(S(=O)(=O)O)c23)c1)Nc1cccc(C(=O)Nc2ccc(S(=O)(=O)O)c3cc(S(=O)(=O)O)cc(S(=O)(=O)O)c23)c1 | inactive | inactive |  |
| CCN(CC)c1ncnc2c1ncn2[C@@H]1O[C@H](COP(=O)(O)OP(=O)(O)C(Br)(Br)P(=O)(O)O)[C@@H](O)[C@H]1O | inactive |  |  |
| CC(=O)SCC[N+](C)(C)C | inactive | inactive |  |
| Cc1ccccc1CNc1ncnc2c1ncn2C1OC(CO)C(O)C1O (centres undefined) | inactive | inactive |  |
| OCC1O[C@H](O)C(Cl)C(O)C1O (some centres undefined) | inactive | inactive | inactive |
| C[N+](C)(CCCCCC[N+](C)(C)CCCN1C(=O)c2cccc3cccc(c23)C1=O)CCCN1C(=O)c2cccc3cccc(c23)C1=O | inactive | inactive | inactive |
| Cc1cc(NC(=O)Nc2ccc3c(ccn3C)c2)sn1 | inactive | inactive | inactive |
| COc1cccc(C(=O)NCCN2CCN(c3ccc(Cl)cc3)CC2)c1 | inactive | inactive | inactive |
| O=C(c1ccc(OCCCc2cnc[nH]2)cc1)C1CC1 | inactive | inactive | inactive |
| O=C1/C(=C/c2ccsc2)CC/C1=C\c1cccs1 | inactive | inactive | inactive |
| C[N+](C)(C)CCOP(=O)(O)OP(=O)([O-])OC[C@H]1O[C@@H](n2ccc(N)nc2=O)[C@H](O)[C@@H]1O | inactive | inactive | inactive |
| CN1CCc2cc(O)c(O)cc2C(c2ccccc2)C1 (centres undefined) | 21.3 µM (active) | inactive | inactive |
| Brc1c(Br)c(Br)c2n[nH]nc2c1Br | inactive | inactive | inactive |
| CN1C2CC(OC(=O)[C@H](CO)c3ccccc3)CC1C1OC12 (some centres undefined) | inactive | inactive | inactive |
| Fc1ccc(C(OCCCc2cnc[nH]2)c2ccc(F)cc2)cc1 | inactive | inactive | inactive |
| NC(=O)C1=CN(C2OC(COP(=O)(O)OP(=O)(O)OC[C@H]3O[C@@H](n4cnc5c(N)ncnc54)[C@H](OP(=O)(O)O)[C@@H]3O)C(O)C2O)C=CC1 (some centres undefined) | inactive | inactive | inactive |
| CSc1ccccc1N1CCN(CCCCCC(=O)NC2CCCc3ccccc32)CC1 (centres undefined) | inactive | inactive | inactive |
